# Experimental data: PubChem BioAssay (EPA / NIEHS)
# “And” between values parts separate entries of the source, which are not always exact repeats. Equal entries are not always repeated. Results filed as inconclusive are left out. The source holds several records for some structures; these can differ, active in one and inactive in another. The source made the active and inactive calls. Rule for the calls, unless noted: active = hit-call score of the fitted dose curve at least 0.9, where 1 is the maximum; inactive = score below 0.9.
# Tests used:
# [1] = CCTE_Shafer_MEA_dev_spike_duration_mean: CCTE's Neural Network Formation Assay for Mean Spike Duration, Shafer Lab (AID 2284051);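 note: mean network spike duration pooled as area under curve over DIV 5 to 12 recordings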;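 for AC50: potency for a decrease in mean network spike duration versus DMSO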
# Outline: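 Spontaneous activity was recorded on days 5, 7, 9 and 12 from rat cortical cultures grown on microelectrode arrays and dosed continuously from day 0, with media and compound renewed after the DIV 5 and 9 recordings. Network-spike duration was collapsed by area under the curve.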
# [2] = CCTE_Shafer_MEA_dev_network_spike_duration_std: CCTE's Neural Network Formation Assay for Standard Deviation of Network Spike Duration, Shafer Lab (AID 2284052);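 note: hits are decreases in network spike duration SD versus DMSO vehicle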
# Outline: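 Network spike duration variability was collapsed across recordings on days 5, 7, 9 and 12 by trapezoidal area-under-curve and fitted downward against DMSO. Cultures were rat cortical neurons on PEI-coated MEA plates, dosed continuously from plating, refed with compound DIV 5/9.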
# [3] = CCTE_Shafer_MEA_dev_per_network_spike_spike_number_mean: CCTE's Neural Network Formation Assay for Mean Number of Spikes in a Network Spike, Shafer Lab (AID 2284053);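 for AC50: fitted as decrease in spikes per network spike relative to DMSO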
# Outline: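 Mean spike count within each network spike, taken in a 0.05 s window at its peak, was recorded on days 5, 7, 9 and 12 and integrated as trapezoidal area under the curve. Rat cortical cultures on MEA plates received continuous compound from day 0, refreshed at medium changes on DIV 5 and 9.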
# [4] = CCTE_Shafer_MEA_dev_per_network_spike_spike_percent: CCTE's Neural Network Formation Assay for Percent of Spikes in a Network Spike, Shafer Lab (AID 2284054)
# Outline: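 Rat primary cortical cultures, 1.5 x 10^5 cells/well on MEA. Continuous compound exposure d0–12, medium/compound renewed DIV 5, 9. Network-spike spike % (0.05 s peak window), AUC over 4 recordings, DMSO baseline.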
# [5] = CCTE_Shafer_MEA_dev_LDH: CCTE's Lactate Dehydrogenase Assay for Cytotoxicity in the Neural Network Formation Assay, Shafer Lab (AID 2284068; active = hit-call score of the fitted dose curve at least 0.9, where 1 is the maximum;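 note: exposure for twelve days from plating with re-dosing on DIV 5 and 9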)
# Outline: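 Primary rat cortical neurons were cultured on PEI-coated MEA plates and exposed from plating through day 12, with compound renewed at medium changes on DIV 5 and 9. LDH activity was read spectrophotometrically; loss of signal versus DMSO indicates reduced viability.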
# [6] = CCTE_Shafer_MEA_acute_AB: CCTE's Alamar Blue Assay for Cytotoxicity in the Neural Acute Assay, Shafer Lab (AID 2284069; active = hit-call score of the fitted dose curve at least 0.9, where 1 is the maximum;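 note: active compounds lower the viability signal compared with DMSO wells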)
# Outline: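 Resazurin reduction (CellTiter Blue, 1:6 in fresh medium) read at ex 544/em 590 nm marks viability loss relative to DMSO. Cells: primary rat cortical neuron networks on microelectrode arrays, treated after baseline recording at 13 or 15 days in vitro.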
# DIO2 (gene 1734) = assay: CCTE_GLTED_hDIO2: CCTE's human Deiodinase 2 (DIO2) Inhibition Assay, Great Lakes Toxicology and Ecology Division (GLTED) Lab (AID 2284050; active = hit-call score of the fitted dose curve at least 0.9, where 1 is the maximum)
# Experimental: CCTE_GLTED_hDIO2 is a cell-free, single-readout assay designed to test the inhibitory activity of chemicals toward human iodothyronine Deiodinase type 2 (DIO2) enzyme. Enzyme is incubated in presence of test chemical for 3 hours during which uninhibited enzyme liberates free iodide from substrate. Free iodide is measured in a second step using the Sandell-Kolthoff method.CCTE_GLTED_hDIO2 is the assay component measured from the CCTE_GLTED_hDIO2 assay. It is designed to make measurements of enzyme activity, a form of enzyme reporter, as detected with absorbance signals by spectrophotometry.Data from the assay component CCTE_GLTED_hDIO2 was analyzed into 1 assay endpoint. This assay endpoint, CCTE_GLTED_hDIO2, was analyzed in the positive analysis fitting direction relative to DMSO as the negative control and baseline of activity. Using a type of enzyme reporter, loss-of-signal activity can be used to understand changes in the enzymatic activity as they relate to the gene DIO2. Furthermore, this assay endpoint can be referred to as a primary readout, because the performed assay has only produced 1 assay endpoint. To generalize the intended target to other relatable targets, this assay endpoint is annotated to the 'deiodinase' intended target family, where the subfamily is 'deiodinase Type 2'.
# Human deiodinase type 2 (hDIO2) assay, developed at Great Lakes Toxicology and Ecology Division (GLTED) within the EPA's Center for Computational Toxicology and Exposure (CCTE), is designed to test the chemicals' ability to inhibit DIO2. Assay is based on iodide release measured by the Sandell-Kolthoff method and is run in 96-well plate format with assay plates run in triplicate (n=3). The method used for the deiodinase assay was largely based on Renko et al. (2012, 2015). These works describe the utilization of the SK reaction to measure deiodinase-liberated iodide in a 96-well-plate format. The SK reaction is based on the reduction of the yellow-colored cerium IV to the non-colored cerium III by arsenic, with the rate of this reaction increased in the presence of iodide in a concentration-dependent manner (Sandell and Kolthoff, 1937). Iodinated test chemicals can interfere as competitive inhibitors, or if the stock chemical has contaminating free-iodide present. Other chemicals, e.g.: nitrite, iron, and thiocyanate can interfere with the Sandell-Kolthoff reaction (see Sandell and Kolthoff, 1937).
# DIO3 (gene 1735) = assay: CCTE_GLTED_hDIO3: CCTE's human Deiodinase 3 (DIO3) Inhibition Assay, Great Lakes Toxicology and Ecology Division (GLTED) Lab (AID 2284055; active = hit-call score of the fitted dose curve at least 0.9, where 1 is the maximum;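 for AC50: potency is for inhibition seen as loss of released iodide signal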)
# Outline: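 Human DIO3 from an adenovirus expression system is incubated 3 h with test chemical. Released iodide is quantified by Sandell-Kolthoff absorbance, in triplicate plates. Loss of signal is fitted relative to DMSO.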
# [7] = UKN5_HCS_SBAD2_cell_viability: Viability Assessment in the University of Konstanz (UKN) Leist Lab Neurite Outgrowth Assay in human iPSC-derived immature Dorsal Root Ganglia Neurons (UKN5) (AID 2284056)
# Outline: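 iPSC-derived immature peripheral neurons (SBAD2) seeded on Matrigel with CHIR99021, SU5402 and DAPT, dosed 1 h later for 24 h. Viability from Hoechst H-33342 and calcein-AM live staining, high-content imaging; bidirectional fit versus DMSO.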
# [8] = UKN5_HCS_SBAD2_neurite_outgrowth: University of Konstanz (UKN) Leist Lab Neurite Outgrowth Assay in human iPSC-derived immature Dorsal Root Ganglia Neurons (UKN5) (AID 2284070); settings: actives raise or lower the signal
# Outline: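 SBAD2 iPSC-derived immature peripheral neurons on Matrigel, 100.000 cells/cm2, medium with CHIR99021 (1.5 uM), SU5402 (5 uM), DAPT (5 uM); compound added 1 h post-seeding for 24 h. Calcein-AM neurite area by high-content imaging; Hoechst H-33342 viability; bidirectional fit vs DMSO.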
smiles,measurement,setting,value
CCC1(c2ccccc2)C(=O)N=C(O)NC1=O (stereo not given),outcome,[1],inactive
same,outcome,[2],inactive
same,outcome,[3],inactive
same,outcome,[4],inactive
same,outcome,[5],inactive
same,outcome,[6],inactive
CCCCC(CC)COC(=O)c1c(Br)c(Br)c(Br)c(Br)c1C(=O)OCC(CC)CCCC (stereo not given),outcome,[1],inactive
same,outcome,[2],inactive
same,outcome,[3],inactive
same,outcome,[4],inactive
same,outcome,[5],inactive
[N-]=[N+]=[N-],outcome,[6],inactive
O=C(O)C(F)(F)C(F)(F)C(=O)O,outcome,[1],inactive
same,outcome,[2],inactive
same,outcome,[3],inactive
same,outcome,[4],inactive
same,outcome,[5],inactive
ClC1=C(Cl)C2(Cl)C3C(Cl)C(Cl)CC3C1(Cl)C2(Cl)Cl (stereo not given),AC50,[1],7.67 µM (active)
same,outcome,[2],inactive
same,AC50,[3],7.75 µM (active)
same,AC50,[4],7.62 µM (active)
same,AC50,[5],7.62 µM (active)
same,outcome,[6],inactive
CCCCC(CC)COP(=O)(Oc1ccccc1)Oc1ccccc1 (stereo not given),outcome,[1],inactive
same,outcome,[2],inactive
same,outcome,[3],inactive
same,outcome,[4],inactive
same,AC50,[5],6.12 µM (active)
CC(O)C(F)(F)C(F)(F)F (stereo not given),outcome,[1],inactive
same,outcome,[2],inactive
same,outcome,[3],inactive
same,outcome,[4],inactive
c1ccc(OP(Oc2ccccc2)Oc2ccccc2)cc1,outcome,[1],inactive
same,outcome,[2],inactive
same,outcome,[3],inactive
same,outcome,[4],inactive
same,outcome,[5],inactive
O=P1(N(CCCl)CCCl)NCCCO1 (stereo not given),outcome,[1],inactive
same,outcome,[2],inactive
same,outcome,[3],inactive
same,outcome,[4],inactive
same,AC50,[5],11.6 µM (active)
CC(C)(C)c1ccccc1OP(=O)(Oc1ccccc1)Oc1ccccc1,AC50,[1],25.7 µM (active)
same,outcome,[1],inactive
same,outcome,[2],inactive
same,AC50,[3],25.4 µM (active)
same,outcome,[3],inactive
same,AC50,[4],15 µM (active)
same,outcome,[4],inactive
same,AC50,[5],15.5 µM (active) and 26 µM (active)
CO/N=C(/C(=O)OC)c1ccccc1COc1ccccc1C,AC50,[1],0.688 µM (active)
same,AC50,[2],0.312 µM (active)
same,AC50,[3],0.518 µM (active)
same,AC50,[4],0.902 µM (active)
same,AC50,[5],0.811 µM (active)
O=C(O)C(F)(F)OC(F)(F)C(F)(F)OC(F)(F)C(=O)O,outcome,[1],inactive
same,outcome,[2],inactive
same,outcome,[3],inactive
same,outcome,[4],inactive
C=CC(=O)OCC(F)(F)C(F)F,AC50,DIO2 (gene 1734),47.3 µM (active)
same,AC50,[1],15 µM (active)
same,outcome,[2],inactive
same,AC50,[3],4.85 µM (active)
same,AC50,[4],15 µM (active)
same,AC50,DIO3 (gene 1735),52.4 µM (active)
same,AC50,[5],8.15 µM (active)
COC(=O)C(F)(F)C(F)(F)OC(F)(C(F)(F)F)C(F)(F)OC(F)=C(F)F (stereo not given),AC50,DIO2 (gene 1734),18.2 µM (active)
same,AC50,DIO3 (gene 1735),3.1 µM (active)
O=C(O)C(F)(OC(F)(F)C(F)(F)C(F)(F)F)C(F)(F)F (stereo not given),outcome,[1],inactive
same,outcome,[2],inactive
same,outcome,[3],inactive
same,outcome,[4],inactive
same,outcome,[5],inactive
O=S1(=O)OCC2C(CO1)C1(Cl)C(Cl)=C(Cl)C2(Cl)C1(Cl)Cl (stereo not given),outcome,[7],inactive
same,outcome,[8],inactive
O=C(O)C=CC(F)(C(F)(F)F)C(F)(F)F,outcome,[1],inactive
same,outcome,[2],inactive
same,outcome,[3],inactive
same,outcome,[4],inactive
CCCCCCCc1ccc(O)cc1,AC50,DIO2 (gene 1734),136 µM (active)
same,AC50,DIO3 (gene 1735),81.2 µM (active)
CCOc1ccc(C(C)(C)COCc2cccc(Oc3ccccc3)c2)cc1,AC50,[1],4.41 µM (active)
same,outcome,[2],inactive
same,AC50,[3],10 µM (active)
same,AC50,[4],10 µM (active)
same,AC50,[5],15.2 µM (active)
OCC(F)(F)OC(F)(F)C(F)(F)OC(F)(F)C(F)(F)OC(F)(F)CO,outcome,[1],inactive
same,outcome,[2],inactive
same,outcome,[3],inactive
same,outcome,[4],inactive
COCCOCCO,outcome,[6],inactive
O=S(=O)(F)C(F)(F)C(F)(F)C(F)(F)C(F)(F)C(F)(F)C(F)(F)C(F)(F)C(F)(F)F,AC50,DIO3 (gene 1735),28.4 µM (active)
O=P(Oc1ccccc1)(Oc1ccccc1)Oc1ccccc1,outcome,[1],inactive
same,outcome,[2],inactive
same,outcome,[3],inactive
same,outcome,[4],inactive
same,outcome,[5],inactive
CC1(C)CN=C(NN=C(/C=C/c2ccc(C(F)(F)F)cc2)/C=C/c2ccc(C(F)(F)F)cc2)NC1,AC50,DIO2 (gene 1734),18.8 µM (active)
same,outcome,DIO3 (gene 1735),inactive
O=C(O)C1C(C(=O)O)C2(Cl)C(Cl)=C(Cl)C1(Cl)C2(Cl)Cl (stereo not given),outcome,[1],inactive
same,outcome,[2],inactive
same,outcome,[3],inactive
same,outcome,[4],inactive
same,outcome,[5],inactive
same,outcome,[6],inactive
CCNc1nc(Cl)nc(NC(C)(C)C)n1,outcome,DIO2 (gene 1734),inactive
same,AC50,DIO3 (gene 1735),11.4 µM (active)
O=S(=O)(c1ccc(O)cc1)c1ccc(O)cc1,outcome,[1],inactive
same,outcome,[2],inactive
same,outcome,[3],inactive
same,outcome,[4],inactive
same,outcome,[5],inactive
CCC(C)(C)c1ccc(O)cc1,outcome,[6],inactive
OCC(F)(F)OC(F)(F)C(F)(F)OC(F)(F)CO,outcome,[1],inactive
same,outcome,[2],inactive
same,outcome,[3],inactive
same,outcome,[4],inactive
same,outcome,[5],inactive
CC(Cl)(Cl)C(=O)O,outcome,[6],inactive
c1cc2c3c(cccc3c1)CC2,outcome,[1],inactive
same,outcome,[2],inactive
same,outcome,[3],inactive
same,outcome,[4],inactive
CCOP(=S)(Oc1ccc([N+](=O)[O-])cc1)c1ccccc1 (stereo not given),outcome,[6],inactive
CCOP(=S)(OCC)SCSCC,AC50,[1],72.3 µM (active)
same,outcome,[1],inactive
same,outcome,[2],inactive
same,AC50,[3],50 µM (active) and 12.1 µM (active)
same,AC50,[4],92 µM (active)
same,outcome,[4],inactive
same,AC50,[5],33.7 µM (active)
same,outcome,[5],inactive
O=C(O)C(F)(F)OC(F)(F)C(F)(F)OC(F)(F)F,outcome,[1],inactive
same,outcome,[2],inactive
same,outcome,[3],inactive
same,outcome,[4],inactive
ClC(Cl)(Cl)c1ccccc1,outcome,[6],inactive
c1ccc2c(c1)Nc1ccccc1S2,outcome,[6],inactive
O=c1ssc(Cl)c1Cl,AC50,DIO2 (gene 1734),13.8 µM (active)
same,AC50,DIO3 (gene 1735),3.57 µM (active)
OCC(F)(F)OC(F)(F)C(F)(F)OC(F)(F)C(F)(F)OC(F)(F)F,outcome,[1],inactive
same,outcome,[2],inactive
same,outcome,[3],inactive
same,outcome,[4],inactive
same,outcome,[5],inactive
